# Screens: PubChem BioAssay, National Center for Advancing Translational Sciences (NCATS)
# Compounds with a hit are over-represented: about 10% of the library has one in this group of screens.
# PNC assembly inh: inhibitors of perinucleolar compartment assembly | 140,000 compounds, 3.1% hits | PC3M PTB-GFP, PNC prevalence imaging, 16 h; stronger effect = lower value | AID 2417 | activity change (PNC), negative = inhibition, % at 10 µM;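 active = readout at or below -70, meaning at least 70% loss of cells showing the perinucleolar compartment, a nuclear body marking cancer cells; inconclusive = readout between -30 and a set limit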
#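 Read-out is percentage of cells bearing a perinucleolar compartment, from automated 20x imaging of fixed, Hoechst-stained PC3M PTB-GFP cells. Cells were seeded 4 h, then exposed 16 h to compound (23 nl of library stock) in duplicate plates.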
# GLA inh pH 4.5: blocks human alpha-galactosidase A at pH 4.5; P06280; purified enzyme, 4-MU-alpha-Gal fluorescence, pH 4.5; activity change, negative = inhibition, % at 105 µM; 230,000 tested, under 10 active
# Target sequence (P06280 whole entry, looked up): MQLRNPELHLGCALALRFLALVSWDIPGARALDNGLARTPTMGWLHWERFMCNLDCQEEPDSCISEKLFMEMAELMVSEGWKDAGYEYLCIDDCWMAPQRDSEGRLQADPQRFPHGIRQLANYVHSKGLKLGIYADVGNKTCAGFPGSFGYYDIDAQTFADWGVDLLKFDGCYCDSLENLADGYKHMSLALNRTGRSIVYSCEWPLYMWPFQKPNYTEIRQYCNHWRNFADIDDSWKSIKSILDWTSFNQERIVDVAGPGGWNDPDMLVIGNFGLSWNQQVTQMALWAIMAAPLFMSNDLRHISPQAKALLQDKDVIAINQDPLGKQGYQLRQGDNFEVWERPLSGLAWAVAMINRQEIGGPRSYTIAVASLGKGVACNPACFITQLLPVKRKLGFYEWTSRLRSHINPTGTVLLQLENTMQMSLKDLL
# HPGD inh: blocks human HPGD enzyme activity | purified HPGD, NADH fluorescence kinetic, PGE2 substrate | Potency, µM, usual class: inhibitors | 150,000 compounds, 4.3% hits | AID 894; active = well fitted inhibition curve with a large enough effect, not every such curve was filed as active; inconclusive = small, poorly fitted or top-dose-only effect, or another doubt; inactive = no such curve, though single readings can be large or run the other way
# Target sequence (P15428 whole entry, looked up): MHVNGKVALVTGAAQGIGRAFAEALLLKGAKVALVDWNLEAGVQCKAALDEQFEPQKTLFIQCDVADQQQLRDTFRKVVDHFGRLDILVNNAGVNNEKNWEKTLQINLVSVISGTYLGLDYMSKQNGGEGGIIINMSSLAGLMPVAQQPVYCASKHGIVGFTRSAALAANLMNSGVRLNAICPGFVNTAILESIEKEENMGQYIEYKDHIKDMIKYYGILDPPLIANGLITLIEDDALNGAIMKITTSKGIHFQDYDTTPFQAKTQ
#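 NADH formation kinetics: reaction with 30 uM PGE2 and 1 mM NAD+ (final), 20 nM enzyme, Tris-HCl pH 8 with Tween 20, after 15 min compound preincubation at room temperature. Fluorescence change, last versus first of five reads.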
# ALOX12 inhib: inhibitors of human 12-lipoxygenase (ALOX12); 150,000 compounds, 0.12% hits; purified 12-hLO, xylenol orange hydroperoxide absorbance; P18054; Potency, µM (series often up to 57.1 µM), usual class: inhibitors; note: nearly all actives have a fitted effect of over 55% in size
#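 Purified human 12hLO (150 nM final) was preincubated with compounds for 15 min at room temperature in 25 mM Hepes pH 7.0, 0.01% Triton X-100, then reacted with 40 uM arachidonic acid for 30 min. Hydroperoxide was detected with ferrous iron/xylenol orange.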
# aGal spleen mod: inhibitors or activators of human alpha-galactosidase in spleen homogenate; human spleen homogenate, 4MU-alpha-Gal fluorescence, 40 min; Potency, µM (doses to about 80 µM), most hits filed as inhibitors; 240,000 compounds, 0.008% hits
#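 Spleen homogenate 1 ug + cpd (titration) + 4-MU-alpha-D-galactopyranoside 1 mM; 37C 40 min; 50 mM citrate/phosphate pH 5.0, 0.01% Tween-20; stop pH 10; fluorescence 365/440; AC50 via Hill.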
# ALDH1A1 inh: inhibitors of human aldehyde dehydrogenase 1A1; P00352; Purified ALDH1A1, NADH fluorescence, propionaldehyde substrate; Potency, µM (highest dose often 75.3 µM), actives largely listed as inhibitors; 220,000 compounds, 7.3% hits; AID 1030; active = well fitted inhibition curve with a large enough effect, not every such curve was filed as active; inconclusive = small, poorly fitted or top-dose-only effect, or another doubt; inactive = no such curve, though single readings can be large or run the other way
# Hits are given with their value; 0 = inactive; ? = inconclusive; - = not tested or not shown; [ ] = remark or other dose. Unless noted, calls come from the whole dose curve; as a rule, active = well fitted curve in the direction sought with a large enough effect; inconclusive = small, poorly fitted or top-dose-only effect, or another doubt; inactive = no such curve, though single readings can be large; an effect the other way counts as inactive or inconclusive.
SMILES,PNC assembly inh,GLA inh pH 4.5,HPGD inh,ALOX12 inhib,aGal spleen mod,ALDH1A1 inh
CCOC(=O)CC1C(=O)NCCN1C(=O)c1sc2ccccc2c1Cl (configuration not stated),-,0,-,-,0,?
CCN(CC)S(=O)(=O)c1ccc(NS(=O)(=O)c2ccc(OC)c([N+](=O)[O-])c2)cc1,0,0,0,0,0,?
Cc1ccccc1N(CC(=O)N/N=C/c1cc(Br)c(C)o1)S(C)(=O)=O,0,0,0,0,0,?
CO[C@H]1COC(=O)C/C=C\[C@@H](C)COC(=O)[C@@H](OCc2ccccc2)/C=C\[C@@H]1C,-,-,-,-,0[17.5 µM],0[13.5 µM]
COCCNC(=O)CC(=O)N/N=C/c1ccc(C(=O)OC)cc1,-,0,-,-,0,0
CCCn1c(CNc2ccccc2O)nc2ccccc21,0,0,0,0,0,13µM
Cc1ccc(/C=C2/NC(=O)N(Cc3ccccc3)C2=O)o1,0,0,25µM,0,0,3.5µM
CCOc1ccc(N2C(=O)CC(N3CCN(C(=O)CN4CCCC4)CC3)C2=O)cc1 (configuration not stated),-114,0,0,0,0,16µM
CC1(C)Cc2c(sc3ncnc(NNC(=S)NCc4ccccc4)c23)CO1,0,0,0,0,0,1.4µM
Oc1ccccc1OCc1nc2ccccc2s1,0,0,13µM,0,0,0
CSC1=C(C#N)C2(CCCC2)C(C#N)=C(N)N1,0,0,0,0,0,?
Cc1cc(C)nc(NS(=O)(=O)c2ccc(NC(=O)CSc3nc(-c4ccccc4)c(C#N)c(=O)[nH]3)cc2)n1,-,0,-,-,0,?
N#Cc1cc([N+](=O)[O-])c(-n2nnc3ccccc32)c([N+](=O)[O-])c1,0,0,28.2µM,0,0,0
C[C@@H](C(=O)NCc1cccc2ccccc12)[C@H]1C[C@]1(C)[C@H](NC(=O)OCc1ccccc1)c1ccccc1,-,0,?,0,0,?
Cc1cc(C)nc(/N=C(\N)Nc2ccc(C(C)C)cc2)n1,-,0,-,-,0,-
CC1S/C(=N/N=C/c2cccs2)NC1=O (configuration not stated),0,0,-,0,0,0
O=C(NC1CCCc2ccccc21)c1cc(S(=O)(=O)N2CCOCC2)ccc1F (configuration not stated),-,0,-,-,0,?
Fc1ccc(-c2n[nH]c(=S)n2-c2ccc3c(c2)OCCO3)cc1,-,0,-,-,0,0
COc1ccc(/C(O)=C2/C(=O)C(=O)N(CCN3CCOCC3)C2c2ccc(C)cc2)cc1 (configuration not stated),0,0,0,0,0,?
O=C(CN1CCN(S(=O)(=O)c2ccc(Br)cc2)CC1)Nc1ccccc1F,0,0,0,0,0,28µM
CC(C)OC(=O)c1nnn(-c2nonc2N)c1CSc1ccccn1,0,0,?,0,0,2.24µM
O=C(NC(=S)Nc1ccccc1Cl)c1csnn1,0,0,?,0,0,4.47µM
N[C@@H](Cc1ccc(O)cc1)c1nnc([C@H](CO)NC(=O)C2CCNCC2)o1,-,0,-,-,0,0
COc1ccc2nc(NCN3C(=O)c4ccccc4C3=O)sc2c1,-,-,0,0[11.4 µM],-,0[13.5 µM]
O=C(Cn1cnc2cc([N+](=O)[O-])ccc2c1=O)NCCc1ccc(F)cc1,-,0,-,-,0,31.6µM
SMILES,PNC assembly inh,GLA inh pH 4.5,HPGD inh,ALOX12 inhib,aGal spleen mod,ALDH1A1 inh
COc1ccc(S(=O)(=O)N2CCc3ccccc32)cc1C(=O)OCc1c(C)noc1C,?,0,0,0,0,3.2µM
CCc1nnc(NC(=O)CSc2nnc(-c3cccnc3)n2CC)s1,-104,0,0,0,0,0
O=C(C1=C(O)C(=O)N(CC2CCCO2)C1c1cccnc1)c1ccco1 (configuration not stated),0,0,0,0,0,0
Clc1ccc(CSc2ncnc3c2ncn3[C@@H]2CCCCO2)cc1,-,-,0,0[11.4 µM],-,0[13.5 µM]
CCC(C)C(NC)C(=O)O (configuration not stated),-,0,0,0,0,0
Cc1ccc(NC(=O)CCNCc2ccco2)cc1S(=O)(=O)N(C)C,-,0,-,-,0,15.8µM
Cc1nn(-c2ccccc2)c(Cl)c1C(=O)NCC(=O)O,?,0,0,0,0,0
CCCCCn1c(=O)c(C(=O)OCC)c(O)c2ccccc21,0,0,0,0,0,?
CCCN(C(=O)c1ccco1)c1nnc(-c2ccccc2C)s1,-,0,-,-,?,8.9µM
Cn1c(=O)c2c(nc(CN3CCN(C(=O)c4ccco4)CC3)n2Cc2ccc(F)cc2)n(C)c1=O,0,0,0,0,0,20µM
O=C(Cc1ncc(C(F)(F)F)cc1Cl)NCc1ccco1,-,0,-,-,0,0
CCOc1ccc2nc(SCC(=O)Nc3cc4c(cc3C(C)=O)OCO4)[nH]c2c1,0,0,0,0,0,25µM
CCOC(=O)N1CCC(N2C(=O)c3ccccc3C2Nc2ccc(C)cc2)CC1 (configuration not stated),0,0,0,0,0,31.6µM
N#C/C(=C/c1ccc(-c2ccc(Br)cc2)o1)C(=O)NC1CCCCC1,0,0,0,0,0,1.12µM
COc1ccc(O[C@H]2C=C[C@@H](c3ccccc3)O[C@H]2CO/N=C(/C)CCC(=O)OC[C@@H]2O[C@H](C#Cc3ccccc3)C=C[C@@H]2Oc2ccc(C)cc2)cc1,-,-,-,-,0[17.5 µM],0[13.5 µM]
FC(F)(F)c1ccccc1-c1nccc(N2CCNCC2)n1,-,-,-,-,0,0
O=C(CC1(O)C(=O)N(Cc2ccc3c(c2)OCO3)c2ccccc21)c1ccccc1 (configuration not stated),0,0,0,0,0,8.9µM
O=C(/C=C/c1ccccc1)NCc1ccco1,-,0,-,-,0,6µM
CC(C)(C)C(=O)Nc1ccc(NC(=O)C(C)(C)C)cc1,-,0,-,-,0,-
CCS(=O)(=O)c1ccc(N=Nc2ccc(O)c3ncccc23)c(OC)c1,-,0,-,-,0,0
CCOP(=O)(OCC)C(C#N)=C1SCN(c2ccc(Cl)cc2)CS1,0,0,20µM,0,0,0
Cc1ccc(NC(=O)Cc2ccc3c(c2)OCCO3)cc1S(=O)(=O)N1CCCCC1,-,0,-,-,0,-
O=C(CSc1nc2ccccc2s1)N/N=C/c1ccco1,0,0,0,0,0,20µM
COc1ccc(-c2noc(CCC(=O)Nc3cccnc3)n2)cc1OC,-100.0,0,0,0,0,?
COc1ccc(-c2cc(C(=O)NN)n(-c3ccccc3)n2)cc1,0,0,0,0,0,8.9µM
